# Data published in PubChem BioAssay (Tox21).
# Where “and” joins values, the source holds several entries; their conditions need not be identical. Equal entries are not always repeated. Inconclusive results are not listed. Entries that show only a call come without a potency. Some compounds were tested as several samples or in several runs, with calls that do not always agree. Calls of active or inactive are those of the source. Unless noted, calls follow the shape of the dose curve; as a rule, active = well fitted curve in the direction sought with a large enough effect in the repeat runs; inconclusive = weak or mixed curves; inactive = no such curve, though single readings can be large; an effect the other way counts as inactive or inconclusive.
# Tests used:
# [1] = qHTS assay to identify aromatase inhibitors - cell viability counter screen (AID 743084);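 also: cells stimulated with testosterone during compound exposure; nearly all actives have a fitted effect of over 55% in size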
# [2] = biological target: Aryl hydrocarbon receptor (Homo sapiens) (UniProt P35869); experiment: qHTS assay to identify small molecule that activate the aryl hydrocarbon receptor (AhR) signaling pathway (AID 743085); also: nearly all actives have a fitted effect of over 15% in size; also: potency is read from the fitted curve at half-maximal effect;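 as to activation: HG2L7.5c1 human HepG2 liver cells with stably integrated DRE-driven firefly reporter; series mostly up to about 70 µM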
# In short: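 Reporter assay in engineered HepG2 line HG2L7.5c1, whose plasmid carries twenty dioxin responsive elements upstream of firefly luciferase. Treatment lasted 24 h at 37C; ONE-Glo luminescence gauged induction.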
# [3] = qHTS assay to identify small molecule that activate the aryl hydrocarbon receptor (AhR) signaling pathway - cell viability counter screen (AID 743086);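 also: HepG2 liver cells carrying the AhR DRE luciferase reporter; series mostly up to about 70 µM; nearly all actives have a fitted effect of over 45% in size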
# In short: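 HepG2-AhR-luc (HG2L7.5c1) cells, 4000/well, treated 24 h at 37 C with compound; viability measured as CellTiter-Fluor fluorescence after 30 min in the same wells as the luciferase read.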
# [4] = biological target: Peroxisome proliferator-activated receptor gamma (Homo sapiens) (UniProt P37231); experiment: qHTS assay to identify small molecule agonists of the peroxisome proliferator-activated receptor gamma (PPARg) signaling pathway (AID 743094; active = well fitted activation curve with a large enough effect in the signal ratio in the repeat runs, not every such curve was filed as active; the % refers to the signal ratio)
# In short: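 Compounds dissolved in DMSO were added to PPARg UAS-bla HEK293H cells for 17 h at 37C, and reporter expression was quantified by fluorescence intensity after 1 h with LiveBLAzer B/G FRET substrate.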
# [5] = biological target: Peroxisome proliferator-activated receptor gamma (Homo sapiens) (UniProt P37231); experiment: qHTS assay to identify small molecule antagonists of the peroxisome proliferator-activated receptor gamma (PPARg) signaling pathway (AID 743191; calls by dose curve; also: nearly all actives have a fitted effect of over 30% in size; also: potency is read from the fitted curve at half-maximal effect)
# In short: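 GeneBLAzer PPARg UAS-bla HEK293H cells, 5 h post-plating, exposed to compounds 17 h at 37C. LiveBLAzer B/G FRET substrate added for 1 h at room temperature; beta-lactamase reporter read by fluorescence intensity.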
# [6] = qHTS assay to identify small molecule antagonists of the peroxisome proliferator-activated receptor gamma (PPARg) signaling pathway - cell viability counter screen (AID 743194); also: nearly all actives have a fitted effect of over 55% in size
# In short: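 Cytotoxicity counter screen in PPARg-bla HEK293H cells, same wells as reporter assay. Compounds plus 50 nM rosiglitazone (final) for 17 h at 37 C, then viability read by CellTiter-Glo luminescence.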
# [7] = qHTS assay for small molecule agonists of the antioxidant response element (ARE) signaling pathway (AID 743202; active = well fitted activation curve with a large enough effect in the signal ratio in the repeat runs, not every such curve was filed as active; the % refers to the signal ratio; also: potency is read from the fitted curve at half-maximal effect)
# In short: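 ARE-bla HepG2 cells (beta-lactamase reporter under the antioxidant response element), plated 5 hours, then exposed to compounds 16 hours at 37 C. LiveBLAzer B/G FRET substrate added for 2 hours at room temperature; fluorescence intensity read.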
# [8] = qHTS assay for small molecule agonists of the antioxidant response element (ARE) signaling pathway - cell viability counter screen (AID 743203; calls by dose curve; also: nearly all actives have a fitted effect of over 55% in size)
# In short: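 Following 16 hrs of compound treatment at 37C, HepG2 cells with an ARE-controlled beta-lactamase gene were lysed with CellTiter-Glo. Luminescence was read after 30 min at room temperature.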
# [9] = qHTS assay for small molecule activators of the heat shock response signaling pathway - cell viability counter screen (AID 743209); also: nearly all actives have a fitted effect of over 50% in size
# In short: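 Readout: CellTiter-Glo luminescence, 30 min at room temperature. System: HSE-bla HeLa cells, 1500/well, plated overnight. Treatment: compounds in DMSO, 5 h at 37 C.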
# [10] = qHTS assay for small molecule activators of the heat shock response signaling pathway (AID 743210; active = well fitted activation curve with a large enough effect in the signal ratio in the repeat runs, with a control signal flat, not every such curve was filed as active; the % refers to the signal ratio; also: series mostly up to about 63 µM)
# In short: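 HSE-bla HeLa cells (beta-lactamase reporter under heat shock response elements), plated overnight, then exposed to compounds 5 h at 37 C; LiveBLAzer B/G FRET substrate added, 2.5 h at room temperature, fluorescence intensity read.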
# [11] = biological target: Peroxisome proliferator-activated receptor delta (Homo sapiens) (UniProt Q03181); experiment: qHTS assay to identify small molecule agonists of the peroxisome proliferator-activated receptor delta (PPARd) signaling pathway (AID 743212; calls by dose curve)
# In short: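 GeneBLAzer UAS-bla HEK293H cells carrying a PPARδ construct were exposed to compounds at 37 °C. Beta-lactamase activity was read by FRET fluorescence after 2 h at room temperature with LiveBLAzer B/G substrate.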
# [12] = qHTS assay to identify small molecule antagonists of the peroxisome proliferator-activated receptor delta (PPARd) signaling pathway - cell viability counter screen (AID 743213); also: nearly all actives have a fitted effect of over 50% in size
# In short: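 In this counter screen, HEK293H cells carrying a UAS-beta-lactamase reporter are co-treated with test compounds and 300 nM L165041 (final) for 17 h at 37 C; cell viability is quantified by CellTiter-Glo luminescence.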
# [13] = biological target: Peroxisome proliferator-activated receptor delta (Homo sapiens) (UniProt Q03181); experiment: qHTS assay to identify small molecule antagonists of the peroxisome proliferator-activated receptor delta (PPARd) signaling pathway (AID 743215; active = well fitted inhibition curve with a large enough effect in the signal ratio in the repeat runs, not every such curve was filed as active; the % refers to the signal ratio;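 also: cells stimulated with agonist L165041 at 300 nM final during compound exposure; series mostly up to about 62 µM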)
# In short: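 HEK293H UAS-bla, PPARd; agonist L165041 300 nM final with cpd in DMSO; 37 C 17 h; FRET substrate, RT 2 h; fluorescence intensity.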
# [14] = qHTS assay to identify small molecule agonists of the farnesoid-X-receptor (FXR) signaling pathway - cell viability counter screen (AID 743218); also: nearly all actives have a fitted effect of over 45% in size
# In short: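 Parallel cytotoxicity test: compound-treated (16 h, 37 C) HEK 293T FXR-bla reporter cells were lysed with CellTiter-Glo and luminescence recorded.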
# [15] = qHTS assay to identify small molecule antagonists of the farnesoid-X-receptor (FXR) signaling pathway - cell viability counter screen (AID 743221; active = well fitted cell-killing curve with a large enough effect in the repeat runs, not every such curve was filed as active; also: nearly all actives have a fitted effect of over 50% in size)
# In short: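 CellTiter-Glo, 30 min RT, luminescence; same wells as the LiveBLAzer FRET read. Cells: FXR-UAS-bla HEK 293T. Treatment: compound with chenodeoxycholic acid 50 uM final, 16 h at 37 C.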
# [16] = biological target: Vitamin D3 receptor (Homo sapiens) (UniProt P11473); experiment: qHTS assay to identify small molecule agonists of the vitamin D receptor (VDR) signaling pathway (AID 743222; calls by dose curve)
# In short: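 In VDR-bla cells, compound-induced beta-lactamase expression is quantified by FRET substrate fluorescence. Treatment lasts 16 h at 37C; substrate develops 2 h at room temperature.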
# [17] = biological target: Vitamin D3 receptor (Homo sapiens) (UniProt P11473); experiment: qHTS assay to identify small molecule antagonists of the vitamin D receptor (VDR) signaling pathway (AID 743223; active = well fitted inhibition curve with a large enough effect in the signal ratio in the repeat runs, not every such curve was filed as active; the % refers to the signal ratio)
# In short: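 After VDR-bla cells are plated and left 4 h at 37C, DMSO-dissolved compounds and 3 nM (final) calcitriol agonist are added. Incubation continues 16 h at 37C; FRET beta-lactamase substrate then develops 2 h at room temperature.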
# [18] = biological target: Bile acid receptor (Homo sapiens) (UniProt Q96RI1); experiment: qHTS assay to identify small molecule antagonists of the farnesoid-X-receptor (FXR) signaling pathway (AID 743217; active = well fitted inhibition curve with a large enough effect in the signal ratio in the repeat runs, not every such curve was filed as active; the % refers to the signal ratio; also: potency is read from the fitted curve at half-maximal effect)
# In short: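 GeneBLAzer FXR-UAS-bla HEK 293T, CDCA-stimulated (50 uM final). Compound treatment 16 h, 37 °C. Detection: beta-lactamase cleavage of B/G FRET substrate, fluorescence.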
# [19] = biological target: Bile acid receptor (Homo sapiens) (UniProt Q96RI1); experiment: qHTS assay to identify small molecule agonists of the farnesoid-X-receptor (FXR) signaling pathway (AID 743220; active = well fitted activation curve with a large enough effect in the signal ratio in the repeat runs, not every such curve was filed as active; the % refers to the signal ratio)
# In short: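 Beta-lactamase reporter under UAS control in GeneBLAzer FXR HEK 293T cells (5000/well) measured with LiveBLAzer FRET substrate after 2 h at room temperature. Compound exposure lasted 16 h at 37C.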
# Aryl hydrocarbon receptor (Homo sapiens), sequence (P35869 whole entry, looked up): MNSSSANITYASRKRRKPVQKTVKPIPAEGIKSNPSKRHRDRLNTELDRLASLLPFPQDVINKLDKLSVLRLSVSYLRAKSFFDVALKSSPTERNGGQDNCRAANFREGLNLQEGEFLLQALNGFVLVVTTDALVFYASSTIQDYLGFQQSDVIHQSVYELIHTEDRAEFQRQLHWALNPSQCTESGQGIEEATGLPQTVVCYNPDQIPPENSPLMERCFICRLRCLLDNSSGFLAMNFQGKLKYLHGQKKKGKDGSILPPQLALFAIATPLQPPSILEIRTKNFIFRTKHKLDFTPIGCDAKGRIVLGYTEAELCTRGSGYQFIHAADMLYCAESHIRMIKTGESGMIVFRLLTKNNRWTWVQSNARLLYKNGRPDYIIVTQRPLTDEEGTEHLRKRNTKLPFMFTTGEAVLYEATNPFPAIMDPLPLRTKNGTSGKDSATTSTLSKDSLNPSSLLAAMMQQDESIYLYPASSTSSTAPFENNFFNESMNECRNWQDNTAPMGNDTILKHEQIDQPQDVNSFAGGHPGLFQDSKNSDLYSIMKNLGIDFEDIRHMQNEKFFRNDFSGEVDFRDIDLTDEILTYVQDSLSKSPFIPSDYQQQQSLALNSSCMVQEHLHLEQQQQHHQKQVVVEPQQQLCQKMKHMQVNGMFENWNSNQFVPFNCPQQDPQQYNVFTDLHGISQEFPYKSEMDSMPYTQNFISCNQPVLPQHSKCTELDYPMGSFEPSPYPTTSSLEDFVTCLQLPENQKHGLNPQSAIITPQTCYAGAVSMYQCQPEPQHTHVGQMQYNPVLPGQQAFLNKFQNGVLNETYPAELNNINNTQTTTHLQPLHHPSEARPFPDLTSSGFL
# Bile acid receptor (Homo sapiens), sequence (Q96RI1 whole entry, looked up): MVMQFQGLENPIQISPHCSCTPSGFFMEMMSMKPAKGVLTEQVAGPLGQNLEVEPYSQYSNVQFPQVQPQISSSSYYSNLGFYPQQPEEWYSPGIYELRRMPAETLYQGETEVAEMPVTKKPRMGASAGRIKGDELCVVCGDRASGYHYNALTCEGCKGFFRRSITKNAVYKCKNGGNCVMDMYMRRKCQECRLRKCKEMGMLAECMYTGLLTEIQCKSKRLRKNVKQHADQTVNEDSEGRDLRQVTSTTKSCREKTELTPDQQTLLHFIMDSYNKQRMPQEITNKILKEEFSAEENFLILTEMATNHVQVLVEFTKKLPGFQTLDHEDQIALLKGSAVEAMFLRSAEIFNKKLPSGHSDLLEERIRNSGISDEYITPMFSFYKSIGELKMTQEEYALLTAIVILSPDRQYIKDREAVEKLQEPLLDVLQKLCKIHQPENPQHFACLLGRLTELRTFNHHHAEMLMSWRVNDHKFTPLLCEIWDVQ
# Peroxisome proliferator-activated receptor delta (Homo sapiens), sequence (Q03181 whole entry, looked up): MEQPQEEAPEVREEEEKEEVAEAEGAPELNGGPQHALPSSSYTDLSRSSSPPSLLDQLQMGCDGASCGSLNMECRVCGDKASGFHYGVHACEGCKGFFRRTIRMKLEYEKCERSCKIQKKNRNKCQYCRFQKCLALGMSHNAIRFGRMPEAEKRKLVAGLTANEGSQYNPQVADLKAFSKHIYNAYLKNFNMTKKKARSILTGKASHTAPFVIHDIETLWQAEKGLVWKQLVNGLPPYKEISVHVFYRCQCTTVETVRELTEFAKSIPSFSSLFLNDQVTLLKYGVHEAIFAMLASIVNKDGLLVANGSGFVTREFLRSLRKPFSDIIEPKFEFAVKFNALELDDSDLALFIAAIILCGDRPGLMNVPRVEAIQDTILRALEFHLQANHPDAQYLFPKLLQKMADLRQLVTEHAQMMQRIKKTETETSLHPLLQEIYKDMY
# Vitamin D3 receptor (Homo sapiens), sequence (P11473 whole entry, looked up): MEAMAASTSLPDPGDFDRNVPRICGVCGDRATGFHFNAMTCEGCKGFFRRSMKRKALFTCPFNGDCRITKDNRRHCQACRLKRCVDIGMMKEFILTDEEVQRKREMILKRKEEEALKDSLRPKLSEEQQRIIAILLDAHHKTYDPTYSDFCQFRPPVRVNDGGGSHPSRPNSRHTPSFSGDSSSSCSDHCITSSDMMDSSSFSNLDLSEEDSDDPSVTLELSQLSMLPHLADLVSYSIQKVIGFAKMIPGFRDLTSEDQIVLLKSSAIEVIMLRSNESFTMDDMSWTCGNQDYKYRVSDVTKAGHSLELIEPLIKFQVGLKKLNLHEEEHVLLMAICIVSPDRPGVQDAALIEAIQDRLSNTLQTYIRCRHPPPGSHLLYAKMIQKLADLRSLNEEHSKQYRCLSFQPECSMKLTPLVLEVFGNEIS
# Peroxisome proliferator-activated receptor gamma (Homo sapiens), sequence (P37231 whole entry, looked up): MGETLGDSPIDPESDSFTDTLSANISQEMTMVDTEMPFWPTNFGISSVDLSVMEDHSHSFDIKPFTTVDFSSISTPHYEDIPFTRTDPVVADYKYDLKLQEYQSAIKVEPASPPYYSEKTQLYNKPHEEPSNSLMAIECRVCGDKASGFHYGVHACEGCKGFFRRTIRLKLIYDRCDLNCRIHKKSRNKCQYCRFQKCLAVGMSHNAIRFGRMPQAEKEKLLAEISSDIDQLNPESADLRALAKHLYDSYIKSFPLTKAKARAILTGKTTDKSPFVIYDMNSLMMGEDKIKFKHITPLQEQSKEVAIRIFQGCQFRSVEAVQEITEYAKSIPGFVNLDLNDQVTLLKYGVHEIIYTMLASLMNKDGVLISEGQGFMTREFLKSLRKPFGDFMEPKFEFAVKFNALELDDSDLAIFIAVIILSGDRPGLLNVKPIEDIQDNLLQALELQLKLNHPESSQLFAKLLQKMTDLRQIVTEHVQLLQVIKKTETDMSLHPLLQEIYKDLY
SMILES,Potency [1],Potency [2],Potency [3],Potency [4],Potency [5],Potency [6],Potency [7],Potency [8],outcome [9],outcome [10],outcome [11],Potency [12],outcome [13],Potency [14],outcome [15],outcome [16],Potency [17],Potency [18],outcome [19]
NC(=O)N1c2ccccc2C=Cc2ccccc21,inactive,inactive,inactive,inactive,inactive,inactive,inactive,inactive,inactive,inactive,inactive,inactive,inactive,inactive,inactive,,,,
C=C(C)OC(C)=O,inactive,inactive,inactive,inactive,inactive,inactive,inactive,inactive,inactive,inactive,,inactive,,inactive,inactive,inactive,inactive,,
CN/C(=C\[N+](=O)[O-])NCCSCc1ccc(CN(C)C)o1,inactive,inactive,inactive,inactive,inactive,inactive,inactive,inactive,inactive,,inactive,inactive,inactive,inactive,inactive,inactive,,,
COc1cc(O)c(C(=O)c2ccccc2)cc1S(=O)(=O)O,inactive,inactive,inactive,inactive,inactive,inactive,inactive,inactive,inactive,inactive,inactive,inactive,inactive,inactive,inactive,inactive,,inactive,inactive
Cc1ccc(O)c(-n2nc3ccccc3n2)c1,inactive,21.1 µM (active) and 60.6 µM (active) and 17.2 µM (active),inactive,inactive,inactive,inactive,60.6 µM (active),inactive,inactive,inactive,inactive,inactive,inactive,inactive,inactive,inactive,,inactive,inactive
C=CC(=O)NC(C)(C)CS(=O)(=O)O,inactive,inactive,inactive,inactive,inactive,inactive,inactive,inactive,inactive,inactive,inactive,inactive,inactive,inactive,inactive,inactive,,,
Cc1cccc2ccccc12,inactive,inactive,inactive,inactive,inactive,inactive,inactive,inactive,inactive,inactive,inactive,inactive,inactive,inactive,inactive,inactive,inactive,inactive,inactive
Nc1cccc(N)c1,inactive,54.4 µM (active),inactive,inactive,inactive,inactive,inactive,inactive,inactive,inactive,,inactive,,inactive,inactive,inactive,,inactive,inactive
Cc1cnc(NC(=O)C2=C(O)c3ccccc3S(=O)(=O)N2C)s1,inactive,inactive and 61.1 µM (active),inactive,inactive,inactive,inactive,,inactive,inactive,inactive,inactive,inactive,inactive,inactive,inactive,,,inactive,inactive
OC[C@@H](O)[C@@H](O)[C@H](O)[C@H](O)CO,inactive,inactive,inactive,inactive,inactive,inactive,inactive,inactive,inactive,inactive,,inactive,,inactive,inactive,inactive,,,
N[C@@H](Cc1c[nH]c2ccccc12)C(=O)O,inactive,30.7 µM (active),inactive,inactive,inactive,inactive,inactive,inactive,inactive,inactive,inactive,inactive,inactive,inactive,inactive,inactive,,,
CCN1CCCC1=O,inactive,inactive,inactive,inactive,inactive,inactive,inactive,inactive,inactive,inactive,,inactive,,inactive,inactive,inactive,inactive,inactive,inactive
O=c1c(-c2ccc(O)cc2)coc2cc(O)cc(O)c12,inactive,inactive and 12.2 µM (active),inactive,inactive,48.1 µM (active) and 38.9 µM (active),inactive,6.74 µM (active) and 10.6 µM (active),inactive,inactive,inactive,inactive,inactive,,inactive,inactive,inactive,inactive,38.9 µM (active) and 26.6 µM (active),inactive
CCN(CC)CCOC(=O)c1ccc(N)cc1,inactive,inactive,inactive,inactive,inactive,inactive,inactive,inactive,inactive,inactive,,inactive,,inactive,inactive,inactive,,,
C#C[C@]1(O)CC[C@H]2[C@@H]3CCC4=CC(=O)CC[C@@H]4[C@H]3CC[C@@]21CC,inactive,inactive,inactive,inactive,inactive,inactive,48.6 µM (active),inactive,inactive,,inactive,inactive,inactive,inactive,inactive,inactive,,,
NC(N)=NC(N)=NCCc1ccccc1,inactive,inactive,inactive,inactive,inactive,inactive,6.08 µM (active) and 6.68 µM (active),inactive,inactive,inactive,inactive,inactive,inactive,inactive,inactive,,,,
